Measured values published in the supplement of paper PMC8728848.
About 410 targets per protein were measured; listed, in parts, are those with the strongest signals and a random draw of the rest.

Assays:
Test in all cases: glycan array binding signal (z-score within array); higher = stronger binding
Conditions in all cases: glycan notation: IUPAC condensed, linker removed
[1] = molecular target: Fuc(a1-2)Gal(b1-3)GalNAc(b1-3)Gal(a1-4)Gal(b1-4)Glc
Method in brief: (§1)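 Glycan array data came from 3228 arrays in the Consortium for Functional Glycomics database, and only arrays with an available protein sequence were kept. Glycan names were put into IUPAC-condensed notation, and columns mapping to the same glycan were averaged. The binding signal is a within-array Z-score, averaged across arrays of one protein sequence run at different concentrations or buffers and across linkers. A negative Z-score can be read as non-binding.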

[2] = molecular target: Fuc(a1-2)Gal(b1-3)[Fuc(a1-4)]GlcNAc(b1-2)Man(a1-3)[Fuc(a1-2)Gal(b1-3)[Fuc(a1-4)]GlcNAc(b1-2)Man(a1-6)]Man(b1-4)GlcNAc(b1-4)[Fuc(a1-6)]GlcNAc(b1-4)[Fuc(a1-6)]GlcNAc
Method in brief: as §1

[3] = molecular target: Fuc(a1-2)[Gal(a1-3)]Gal(b1-3)GlcNAc(b1-3)GalNAc
Method in brief: as §1

[4] = molecular target: Fuc(a1-2)[Gal(a1-3)]Gal(b1-4)GlcNAc(b1-6)GalNAc
Method in brief: as §1

[5] = molecular target: Fuc(a1-2)[GalNAc(a1-3)]Gal(b1-3)GlcNAc
Method in brief: as §1

[6] = molecular target: Fuc(a1-2)[GalNAc(a1-3)]Gal(b1-3)GlcNAc(b1-2)Man(a1-3)[Fuc(a1-2)[GalNAc(a1-3)]Gal(b1-3)GlcNAc(b1-2)Man(a1-6)]Man(b1-4)GlcNAc(b1-4)[Fuc(a1-6)]GlcNAc
Method in brief: as §1

[7] = molecular target: Fuc(a1-3)[Gal(b1-4)]Glc6S
Method in brief: as §1

[8] = molecular target: Fuc(a1-3)[Gal(b1-4)]GlcNAc(b1-2)Man(a1-3)[Fuc(a1-3)[Gal(b1-4)]GlcNAc(b1-2)Man(a1-6)]Man(b1-4)GlcNAc(b1-4)[Fuc(a1-6)]GlcNAc
Method in brief: as §1

[9] = molecular target: Fuc(a1-3)[GalNAc(b1-4)]GlcNAc6S
Method in brief: as §1

[10] = molecular target: Gal(a1-3)Gal(b1-3)GlcNAc(b1-2)Man(a1-3)[Gal(a1-3)Gal(b1-3)GlcNAc(b1-2)Man(a1-6)]Man(b1-4)GlcNAc(b1-4)GlcNAc
Method in brief: as §1

[11] = molecular target: Gal(a1-3)Gal(b1-3)GlcNAc(b1-3)GalNAc
Method in brief: as §1

[12] = molecular target: Gal(a1-3)Gal(b1-4)GlcNAc(b1-6)GalNAc
Method in brief: as §1

[13] = molecular target: Gal(a1-3)Gal(b1-4)[Fuc(a1-3)]GlcNAc(b1-2)Man(a1-3)[Gal(a1-3)Gal(b1-4)[Fuc(a1-3)]GlcNAc(b1-2)Man(a1-6)]Man(b1-4)GlcNAc(b1-4)GlcNAc
Method in brief: as §1

Gal(a1-4)GlcNAc = molecular target: Gal(a1-4)GlcNAc
Method in brief: as §1

Gal(a1-6)Glc = molecular target: Gal(a1-6)Glc
Method in brief: as §1

[14] = molecular target: Gal(b1-3)GalNAc(b1-4)Gal(b1-4)Glc
Method in brief: as §1

[15] = molecular target: Gal(b1-3)GlcNAc(a1-6)Gal(b1-4)GlcNAc
Method in brief: as §1

[16] = molecular target: Gal(b1-3)GlcNAc(b1-3)Gal(b1-3)GlcNAc
Method in brief: as §1

[17] = molecular target: Gal(b1-3)GlcNAc(b1-3)Gal(b1-4)GlcNAc
Method in brief: as §1

[18] = molecular target: Gal(b1-3)GlcNAc(b1-3)Gal(b1-4)[Fuc(a1-3)]GlcNAc(b1-6)[Gal(b1-3)GlcNAc(b1-3)]Gal(b1-4)Glc
Method in brief: as §1

[19] = molecular target: Gal(b1-3)[Fuc(a1-4)]GlcNAc(b1-2)Man
Method in brief: as §1

[20] = molecular target: Gal(b1-3)[Fuc(a1-4)]GlcNAc(b1-3)Gal(b1-4)[Fuc(a1-3)]GlcNAc
Method in brief: as §1

[21] = molecular target: Gal(b1-3)[Neu5Ac(a2-6)]GalNAc
Method in brief: as §1

[22] = molecular target: Gal(b1-4)GlcNAc(b1-2)Man(a1-3)[Gal(b1-4)GlcNAc(b1-2)Man(a1-6)][GlcNAc(b1-4)]Man(b1-4)GlcNAc(b1-4)[Fuc(a1-6)]GlcNAc
Method in brief: as §1

[23] = molecular target: Gal(b1-4)GlcNAc(b1-2)Man(a1-3)[GlcNAc(b1-4)][Gal(b1-4)GlcNAc(b1-2)Man(a1-6)]Man(b1-4)GlcNAc(b1-4)GlcNAc
Method in brief: as §1

[24] = molecular target: Gal(b1-4)GlcNAc(b1-2)Man(a1-3)[Man(a1-6)]Man(b1-4)GlcNAc(b1-4)GlcNAc
Method in brief: as §1

[25] = molecular target: Gal(b1-4)GlcNAc(b1-2)[Gal(b1-4)GlcNAc(b1-4)]Man(a1-3)[GlcNAc(b1-4)][Gal(b1-4)GlcNAc(b1-2)Man(a1-6)]Man(b1-4)GlcNAc(b1-4)GlcNAc
Method in brief: as §1

[26] = molecular target: Gal(b1-4)GlcNAc(b1-2)[Gal(b1-4)GlcNAc(b1-6)]Man(a1-6)[Gal(b1-4)GlcNAc(b1-2)Man(a1-3)]Man(b1-4)GlcNAc(b1-4)[Fuc(a1-6)]GlcNAc
Method in brief: as §1

[27] = molecular target: Gal(b1-4)GlcNAc(b1-3)Gal(b1-4)GlcNAc(b1-2)[Gal(b1-4)GlcNAc(b1-3)Gal(b1-4)GlcNAc(b1-6)]Man(a1-6)[Gal(b1-4)GlcNAc(b1-3)Gal(b1-4)GlcNAc(b1-2)Man(a1-3)]Man(b1-4)GlcNAc(b1-4)GlcNAc
Method in brief: as §1

[28] = molecular target: Gal(b1-4)GlcNAc(b1-3)Gal(b1-4)GlcNAc(b1-3)Gal(b1-4)GlcNAc(b1-3)Gal(b1-4)GlcNAc(b1-2)Man(a1-3)[Gal(b1-4)GlcNAc(b1-3)Gal(b1-4)GlcNAc(b1-3)Gal(b1-4)GlcNAc(b1-3)Gal(b1-4)GlcNAc(b1-2)Man(a1-6)]Man(b1-4)GlcNAc(b1-4)GlcNAc
Method in brief: as §1

B1: Epa3to1 (Candida glabrata) (protein)
chain: MGSSHHHHHHSSGLVPRGSHMKRELSSQNPFGYPIGCSPQDVAIIPGLTMELYSYPIVSGTPPNCYDASYVDPEYPRTGYLKRKMVGKSTGVTGNLNYKYSVEKACMVKYGNLPAGYNYNEPLTVSNFTMILYGYFKAQTTGLHTFFVNADDLLYINFGAGNAFDCCKREDSKTKLGEYVAYDIWHVDSSKNKVSLFLEKDLYYPIRMFFNNREYDSSLDLSFSVNGATDQISDFSGYLYSVPDQPDTCPAHIGYDTTCR
glycan array binding signal (z-score) [1]: -0.161 | glycan array binding signal (z-score) [2]: -0.07 | glycan array binding signal (z-score) [3]: -0.274 | glycan array binding signal (z-score) [4]: -0.462 | glycan array binding signal (z-score) [5]: 0.225 | glycan array binding signal (z-score) [6]: -0.204 | glycan array binding signal (z-score) [7]: 0.568 | glycan array binding signal (z-score) [8]: 0.093 | glycan array binding signal (z-score) [9]: -0.498 | glycan array binding signal (z-score) [10]: 0.169 | glycan array binding signal (z-score) [11]: -0.594 | glycan array binding signal (z-score) [12]: 0.248 | glycan array binding signal (z-score) [13]: -0.206 | glycan array binding signal (z-score) (Gal(a1-4)GlcNAc): 3.41 | glycan array binding signal (z-score) (Gal(a1-6)Glc): 1.7 | glycan array binding signal (z-score) [14]: 5.3 | glycan array binding signal (z-score) [15]: 0.409 | glycan array binding signal (z-score) [16]: -0.713 | glycan array binding signal (z-score) [17]: -0.502 | glycan array binding signal (z-score) [18]: -0.061 | glycan array binding signal (z-score) [19]: -0.37 | glycan array binding signal (z-score) [20]: -0.87 | glycan array binding signal (z-score) [21]: 5.48 | glycan array binding signal (z-score) [22]: -0.745 | glycan array binding signal (z-score) [23]: -0.291 | glycan array binding signal (z-score) [24]: 3.23 | glycan array binding signal (z-score) [25]: 0.229 | glycan array binding signal (z-score) [26]: 0.071 | glycan array binding signal (z-score) [27]: 7.55 | glycan array binding signal (z-score) [28]: -0.05
